The results in this text go back to a collection of fitness landscapes (doi:10.1126/science.1257360).

To fix the notation:
B1: PhoQ; a variant is named by its letters at X, in order, P23837 (parent)
chain: MKKLLRLFFPLSLRVRFLLATAAVVLVLSLAYGMVALIGYSVSFDKTTFRLLRGESNLFYTLAKWENNKLHVELPENIDKQSPTMTLIYDENGQLLWAQRDVPWLMKMIQPDWLKSNGFHEIEADVNDTSLLLSGDHSIQQQLQEVREDDDDAEMTHSVAVNVYPATSRMPKLTIVVVDTIPVELKSSYMVWSWFIYVLSANLLLVIPLLWVAAWWSLRPIEALAKEVRELEEHNRELLNPATTRELTSLVRNLNRLLKSERERYDKYRTTLTDLTHSLKTPLXXLQXXLRSLRSEKMSVSDAEPVMLEQISRISQQIGYYLHRASMRGGTLLSRELHPVAPLLDNLTSALNKVYQRKGVNISLDISPEISFVGEQNDFVEVMGNVLDNACKYCLEFVEISARQTDEHLYIVVEDDGPGIPLSKREVIFDRGQRVDTLRPGQGVGLAVAREITEQYEGKIVAGESMLGGARMEVIFGRQHSAPKDE

In all, about 140,000 sequences were measured (“enrichment ratio after two sorts for PhoP signalling”: median about 0, highest 2% from about 11 on). Only a selection was taken, and the highest values are over-represented in it overall.

In the test the parent is B1. The experiment in a line: enrichment ratio after two sorts for PhoP signalling (ratio (wild type AVST 3.29)); higher = more functional. As to conditions: with PhoP (E. coli).
For the variant ICMS, the enrichment ratio amounted to 2.8.

For QRAT, the enrichment ratio was not above 0.25.

On to FCCR, for which the enrichment ratio was not above 0.25.

As for DASH, the enrichment ratio was not above 0.25.

Take RNKS: the enrichment ratio is not above 0.25.

NEMY: the enrichment ratio was not above 0.25.

With KSMY, the enrichment ratio is not above 0.25.

With ATMY, the enrichment ratio amounted to 7.37.

As for AEME, the enrichment ratio turned out to be 29.5.

As to YTMY, the enrichment ratio was not above 0.25.

As to TGME, the enrichment ratio was not above 0.25.

Turning to AEYE, the enrichment ratio is not above 0.25.

For WIMY, the enrichment ratio is not above 0.25.

For the variant TSMY, the enrichment ratio was 12.3.

In the case of AEMY, the enrichment ratio is 20.4.

With NSMY, the enrichment ratio was not above 0.25.

Turning to CTMY, the enrichment ratio was 42.4.

For the variant NYYK, the enrichment ratio was not above 0.25.

Consider IYHP, for which the enrichment ratio was not above 0.25.

Consider HPGR, for which the enrichment ratio was not above 0.25.

With EGAD, the enrichment ratio was not above 0.25.

Take VQVR: the enrichment ratio was not above 0.25.

For the variant KMTK, the enrichment ratio was not above 0.25.

Consider RCAP, for which the enrichment ratio is not above 0.25.

As to FMFM, the enrichment ratio is not above 0.25.

In the case of VPMC, the enrichment ratio is not above 0.25.

As to IEMC, the enrichment ratio turned out to be 12.9.

Consider SRMC, for which the enrichment ratio was not above 0.25.

Take MEMC: the enrichment ratio came to 4.97.

Consider TCMC, for which the enrichment ratio was found to be 24.2.

Take VEMC: the enrichment ratio was 15.7.

Consider VYMC, for which the enrichment ratio was 0.507.

Consider ITMC, for which the enrichment ratio was not above 0.25.

With EEMC, the enrichment ratio is not above 0.25.

In the case of VCMC, the enrichment ratio came to 1.73.

For the variant TYMC, the enrichment ratio is not above 0.25.

Regarding TEMC, the enrichment ratio was found to be 18.9.

Take DVLN: the enrichment ratio is not above 0.25.

IGSC: the enrichment ratio is not above 0.25.

Consider SHAH, for which the enrichment ratio was found to be 5.87.

With VCLL, the enrichment ratio came out at 6.51.

With FKPV, the enrichment ratio was not above 0.25.

Regarding QEMC, the enrichment ratio was not above 0.25.

For the variant KAMC, the enrichment ratio is not above 0.25.

As to SYMC, the enrichment ratio was not above 0.25.

For the variant NEMC, the enrichment ratio was not above 0.25.

For SCMC, the enrichment ratio was 12.6.

As to SPMC, the enrichment ratio is not above 0.25.

As to SLMC, the enrichment ratio was 3.3.

For KYMC, the enrichment ratio is not above 0.25.

With YAMC, the enrichment ratio is not above 0.25.

Turning to SIMC, the enrichment ratio stood at 19.4.

As to SEMC, the enrichment ratio stood at 18.

Take TAMC: the enrichment ratio is 14.6.

On to KIGP, for which the enrichment ratio was not above 0.25.

With VITT, the enrichment ratio is not above 0.25.

Consider TPNM, for which the enrichment ratio was not above 0.25.

Regarding YGCE, the enrichment ratio was not above 0.25.

With NYTT, the enrichment ratio was not above 0.25.

Regarding FHLQ, the enrichment ratio is not above 0.25.

Take ESME: the enrichment ratio was not above 0.25.

Regarding VRRK, the enrichment ratio is not above 0.25.

Consider PKDY, for which the enrichment ratio is not above 0.25.

Turning to VMIQ, the enrichment ratio is not above 0.25.

For YFFH, the enrichment ratio was not above 0.25.

Consider WWTW, for which the enrichment ratio was not above 0.25.

Consider GPQA, for which the enrichment ratio is not above 0.25.

As to IIMC, the enrichment ratio is not above 0.25.

With STMC, the enrichment ratio was found to be 8.81.

For the variant SAMC, the enrichment ratio amounted to 18.1.

Take EEMP: the enrichment ratio was not above 0.25.

As for QQNV, the enrichment ratio was not above 0.25.

Consider YMKP, for which the enrichment ratio was not above 0.25.

For the variant KMQM, the enrichment ratio is not above 0.25.

In the case of NNCK, the enrichment ratio was not above 0.25.

Turning to NNQM, the enrichment ratio worked out at 30.

As to TMQM, the enrichment ratio was 12.8.

Consider LNQM, for which the enrichment ratio was not above 0.25.

Take TNQM: the enrichment ratio was 14.3.

Consider MNQM, for which the enrichment ratio is not above 0.25.

As for TWQM, the enrichment ratio is not above 0.25.

Regarding HAQM, the enrichment ratio was not above 0.25.

VGDP: the enrichment ratio was not above 0.25.

On to RAMR, for which the enrichment ratio is not above 0.25.

For YTYM, the enrichment ratio is not above 0.25.

Consider WMWP, for which the enrichment ratio is not above 0.25.

Consider TDVG, for which the enrichment ratio was determined as 4.14.

As to SYVC, the enrichment ratio was 0.486.

With SDVC, the enrichment ratio was 11.5.

For STIC, the enrichment ratio came to 13.

Take KDVC: the enrichment ratio was not above 0.25.

With SDVG, the enrichment ratio came out at 1.53.

In the case of KSIC, the enrichment ratio is not above 0.25.

Consider SCIC, for which the enrichment ratio came out at 7.92.

Take TDIC: the enrichment ratio amounted to 14.4.

On to LTIC, for which the enrichment ratio is not above 0.25.

In the case of YTIC, the enrichment ratio was not above 0.25.

With TDVC, the enrichment ratio came out at 24.1.

For the variant NESI, the enrichment ratio is not above 0.25.

For the variant PFYL, the enrichment ratio was not above 0.25.

As to GFIL, the enrichment ratio is not above 0.25.

On to INEF, for which the enrichment ratio is not above 0.25.

On to MTNK, for which the enrichment ratio is not above 0.25.

On to IERL, for which the enrichment ratio was not above 0.25.

For MGNR, the enrichment ratio was not above 0.25.

Consider FHQW, for which the enrichment ratio is not above 0.25.

For the variant WMHQ, the enrichment ratio was not above 0.25.

On to VIIW, for which the enrichment ratio was not above 0.25.

For SYIC, the enrichment ratio stood at 0.411.

SDIC: the enrichment ratio was found to be 15.1.

For the variant SDRC, the enrichment ratio was not above 0.25.

In the case of VCHE, the enrichment ratio is not above 0.25.

GIRT: the enrichment ratio was not above 0.25.

Take ASTM: the enrichment ratio amounted to 12.3.

On to ASPM, for which the enrichment ratio came to 0.773.

With ASWM, the enrichment ratio is not above 0.25.

For the variant ASGD, the enrichment ratio is not above 0.25.

For the variant ASAM, the enrichment ratio is 20.2.

On to ASDH, for which the enrichment ratio was not above 0.25.

As for ASRM, the enrichment ratio was not above 0.25.

Regarding ASGM, the enrichment ratio is 22.7.

With ASAY, the enrichment ratio was determined as 4.58.

For TKYS, the enrichment ratio is not above 0.25.

With NHDM, the enrichment ratio is not above 0.25.

With KGIG, the enrichment ratio was not above 0.25.

With IWNF, the enrichment ratio is not above 0.25.

On to ETES, for which the enrichment ratio was not above 0.25.

For the variant IRLA, the enrichment ratio came to 0.272.

With GMFY, the enrichment ratio was not above 0.25.

For FLEE, the enrichment ratio is not above 0.25.

In the case of PCYL, the enrichment ratio was not above 0.25.

Consider FIHC, for which the enrichment ratio was not above 0.25.

LFFW: the enrichment ratio is not above 0.25.

On to TMQS, for which the enrichment ratio was determined as 14.3.

Regarding MMQI, the enrichment ratio was not above 0.25.

For the variant NMQS, the enrichment ratio was not above 0.25.

In the case of TMQP, the enrichment ratio was not above 0.25.

On to TMQI, for which the enrichment ratio came out at 12.3.

Take KMQS: the enrichment ratio is not above 0.25.

Consider KESH, for which the enrichment ratio was not above 0.25.

As for VQMH, the enrichment ratio is not above 0.25.

RVAL: the enrichment ratio is not above 0.25.

Take TGSS: the enrichment ratio worked out at 11.

TFSK: the enrichment ratio was not above 0.25.

In the case of TFSS, the enrichment ratio is 11.4.

As to CFSS, the enrichment ratio came to 11.9.

On to VFSS, for which the enrichment ratio was not above 0.25.

Consider WFSS, for which the enrichment ratio is not above 0.25.

On to LGDN, for which the enrichment ratio is not above 0.25.

As for FQYK, the enrichment ratio is not above 0.25.

Take SVGM: the enrichment ratio stood at 9.35.

For the variant KYSM, the enrichment ratio was not above 0.25.

On to SVSM, for which the enrichment ratio was determined as 13.3.

With SNSM, the enrichment ratio was 33.4.

As for SISF, the enrichment ratio was found to be 10.7.

With SVRM, the enrichment ratio is not above 0.25.

Consider LTSM, for which the enrichment ratio was not above 0.25.

For the variant ITSM, the enrichment ratio amounted to 2.11.
